Inconclusive results are not listed. The source made the active and inactive calls. How the source made its calls, unless noted: active means hit-call score of the fitted dose curve at least 0.9, where 1 is the maximum; inactive means score below 0.9.
Legend:
[1] = molecular target: Paired box protein Pax-6 (Homo sapiens) (UniProt P26367); assay: ATG_Pax6_CIS: Attagene CIS-FACTORIAL HepG2 Assay for human Paired Box 6 (PAX6) (AID 2282956); conditions: HepG2 CIS-FACTORIAL PAX6 reporter transcription, RNA readout; actives raise or lower the signal
Chain of Paired box protein Pax-6 (Homo sapiens) (P26367 whole entry, looked up): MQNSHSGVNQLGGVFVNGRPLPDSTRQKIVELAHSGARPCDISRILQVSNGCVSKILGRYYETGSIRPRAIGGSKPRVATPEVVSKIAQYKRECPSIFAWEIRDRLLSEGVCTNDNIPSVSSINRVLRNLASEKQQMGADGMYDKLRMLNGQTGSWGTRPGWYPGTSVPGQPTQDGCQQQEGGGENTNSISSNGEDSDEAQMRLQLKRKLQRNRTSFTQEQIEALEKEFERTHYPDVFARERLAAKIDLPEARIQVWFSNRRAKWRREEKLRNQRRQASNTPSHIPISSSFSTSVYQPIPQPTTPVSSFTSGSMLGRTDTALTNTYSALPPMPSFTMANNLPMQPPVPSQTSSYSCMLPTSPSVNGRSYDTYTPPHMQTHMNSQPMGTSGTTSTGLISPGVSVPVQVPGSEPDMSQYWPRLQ
Procedure, shortened: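 Multiplexed cis-reporter HepG2 system; 24 h treatment; reporter mRNA read by RT-PCR/CE fluorescence; bidirectional fit vs DMSO.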

[2] = ATG_PXRE_CIS: Attagene CIS-FACTORIAL HepG2 Assay for human Pregnane X Receptor Element (PXRE) (AID 2282957); conditions: HepG2 Attagene CIS-FACTORIAL PXRE reporter, mRNA; actives raise or lower the signal
Procedure, shortened: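 Transfect HepG2 with MRTUs (cis promoter elements); dose chemical, incubate 24 h; isolate RNA, RT with oligo(dT), PCR, 6-FAM label, HpaI cut, CE. Gain/loss fit vs DMSO.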

[3] = ATG_PPRE_CIS: Attagene CIS-FACTORIAL HepG2 Assay for human Peroxisome Proliferator-activated Response Element (PPRE) (AID 2282958); conditions: HepG2 PPRE cis-element reporter, Attagene transcription factor profiling; actives raise or lower the signal
Procedure, shortened: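 HepG2 cells transiently transfected with multiplexed cis-element reporter units measure endogenous transcription factor activity. After 24 h compound exposure, reporter mRNA is quantified by RT-PCR, 6-FAM labeling, HpaI digestion and capillary electrophoresis; bidirectional fits are made against DMSO baseline.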

[4] = ATG_Sox_CIS: Attagene CIS-FACTORIAL HepG2 Assay for human SRY-box transcription factor (SOX) (AID 2282960); conditions: HepG2 Attagene cis-factorial SOX reporter, mRNA; actives raise or lower the signal
Procedure, shortened: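 HepG2 cells transiently transfected with cis-element-driven multiple reporter transcription units, dosed 24 h; reporter mRNA measured by RT-PCR, FAM labelling, HpaI digestion and capillary electrophoresis. Bidirectional fit versus DMSO baseline.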

[5] = molecular target: Transcription factor Sp1 (Homo sapiens) (UniProt P08047); assay: ATG_Sp1_CIS: Attagene CIS-FACTORIAL HepG2 Assay for human Specificity Protein 1 (Sp1) (AID 2282961); conditions: HepG2 Sp1 cis-reporter transcription, actives raise or lower the signal
Chain of Transcription factor Sp1 (Homo sapiens) (P08047 whole entry, looked up): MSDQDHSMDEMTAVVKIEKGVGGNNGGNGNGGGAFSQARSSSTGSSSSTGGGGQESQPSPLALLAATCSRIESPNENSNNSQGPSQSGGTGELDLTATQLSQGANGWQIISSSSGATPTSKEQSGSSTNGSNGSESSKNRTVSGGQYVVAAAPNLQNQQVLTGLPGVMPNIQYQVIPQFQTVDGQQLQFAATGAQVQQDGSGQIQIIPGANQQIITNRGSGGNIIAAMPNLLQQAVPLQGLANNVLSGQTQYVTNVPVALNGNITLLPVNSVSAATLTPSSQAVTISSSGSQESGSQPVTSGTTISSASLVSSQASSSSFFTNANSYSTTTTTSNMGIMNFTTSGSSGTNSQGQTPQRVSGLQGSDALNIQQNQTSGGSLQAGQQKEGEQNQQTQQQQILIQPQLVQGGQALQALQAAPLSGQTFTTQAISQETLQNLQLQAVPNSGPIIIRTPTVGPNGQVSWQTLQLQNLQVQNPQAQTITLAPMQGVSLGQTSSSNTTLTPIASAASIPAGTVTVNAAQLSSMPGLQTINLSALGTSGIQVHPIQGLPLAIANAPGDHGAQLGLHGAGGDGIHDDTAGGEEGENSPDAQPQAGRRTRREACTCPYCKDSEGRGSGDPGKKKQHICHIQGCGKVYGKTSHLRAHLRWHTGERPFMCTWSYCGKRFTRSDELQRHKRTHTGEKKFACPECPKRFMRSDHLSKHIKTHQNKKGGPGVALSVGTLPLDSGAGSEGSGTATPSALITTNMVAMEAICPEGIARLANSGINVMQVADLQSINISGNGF
Procedure, shortened: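 HepG2 cells transiently transfected with multiple reporter transcription units driven by cis-regulatory elements; Sp1-responsive reporter mRNA measured 24 h after dosing by RT-PCR and capillary electrophoresis fluorescence, fitted bidirectionally against DMSO baseline.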

[6] = ATG_SREBP_CIS: Attagene CIS-FACTORIAL HepG2 Assay for human Sterol Regulatory Element Binding (SREBP) (AID 2282962); conditions: HepG2 Attagene cis-factorial SREBP reporter, mRNA; actives raise or lower the signal
Procedure, shortened: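 mRNA induction of transfected cis-promoter reporters in HepG2 cells, 24 h post-dose. Detection: RT-PCR with 6-FAM-labelled products, HpaI digest, capillary electrophoresis. DMSO served as negative control and baseline.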

[7] = molecular target: Signal transducer and activator of transcription 3 (Homo sapiens) (UniProt P40763); assay: ATG_STAT3_CIS: Attagene CIS-FACTORIAL HepG2 Assay for human Signal Transducer and Activator of Transcription 3 (STAT3) (AID 2282963); conditions: HepG2, Attagene cis-factorial STAT3 reporter transcription; actives raise or lower the signal
Chain of Signal transducer and activator of transcription 3 (Homo sapiens) (P40763 whole entry, looked up): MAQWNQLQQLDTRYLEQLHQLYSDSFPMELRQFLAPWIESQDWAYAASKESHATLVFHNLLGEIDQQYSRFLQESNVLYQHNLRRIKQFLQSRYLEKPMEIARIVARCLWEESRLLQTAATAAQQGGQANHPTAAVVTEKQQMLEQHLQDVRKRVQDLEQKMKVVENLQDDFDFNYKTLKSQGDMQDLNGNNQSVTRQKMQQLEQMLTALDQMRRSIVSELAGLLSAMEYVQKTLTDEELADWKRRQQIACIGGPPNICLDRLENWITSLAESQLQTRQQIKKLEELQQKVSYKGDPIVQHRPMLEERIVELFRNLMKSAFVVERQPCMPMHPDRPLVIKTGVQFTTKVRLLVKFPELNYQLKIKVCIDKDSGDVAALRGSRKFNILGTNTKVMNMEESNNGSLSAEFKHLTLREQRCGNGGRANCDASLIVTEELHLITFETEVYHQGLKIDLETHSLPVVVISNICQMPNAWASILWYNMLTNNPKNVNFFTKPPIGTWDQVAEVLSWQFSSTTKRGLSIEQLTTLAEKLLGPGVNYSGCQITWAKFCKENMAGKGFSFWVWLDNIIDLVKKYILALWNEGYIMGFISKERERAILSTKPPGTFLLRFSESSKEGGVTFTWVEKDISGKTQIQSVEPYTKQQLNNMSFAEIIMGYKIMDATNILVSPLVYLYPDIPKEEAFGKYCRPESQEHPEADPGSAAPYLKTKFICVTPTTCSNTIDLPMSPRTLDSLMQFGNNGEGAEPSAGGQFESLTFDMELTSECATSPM
Procedure, shortened: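 Values derive from bidirectional fits relative to DMSO of reporter mRNA levels, measured by RT-PCR with capillary electrophoresis, in HepG2 cells carrying transiently transfected cis-regulated reporter units and exposed 24 h.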

[8] = ATG_TA_CIS: Attagene CIS-FACTORIAL HepG2 Assay for human TA Basal Promoter (AID 2282964); conditions: HepG2 Attagene CIS-factorial TA basal promoter reporter; actives raise or lower the signal
Procedure, shortened: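 Background-control readout: TA basal promoter reporter mRNA, fitted in both directions relative to DMSO. Measured by RT-PCR and capillary electrophoresis 24 hours after treating HepG2 human liver cells transiently carrying multiplexed cis-regulated reporter constructs.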

[9] = ATG_TCF_b_cat_CIS: Attagene CIS-FACTORIAL HepG2 Assay for human T-Cell-Factor with beta-catenin (TCF/b-cat) (AID 2282965); conditions: HepG2 TCF/beta-catenin cis-reporter transcription, actives raise or lower the signal
Procedure, shortened: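 HepG2, transient MRTU transfection, cis-element-driven reporters (endogenous TFs). 24 h compound exposure. Readout: reporter mRNA by RT-PCR + 6-FAM primer extension, HpaI digest, capillary electrophoresis. Gain/loss fit vs DMSO baseline.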

[10] = ATG_TAL_CIS: Attagene CIS-FACTORIAL HepG2 Assay for human TAL Basal Promoter (AID 2282966); conditions: HepG2 Attagene cis-factorial TAL promoter reporter; actives raise or lower the signal;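 further: background control endpoint measuring basal TAL promoter reporter mRNA not a specific factor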
Procedure, shortened: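 Fluorescence of labelled reporter cDNA fragments, resolved by capillary electrophoresis, gave the readout. Human HepG2 liver cells carried transiently transfected cis-element reporter units and were treated for 24 hours; activity was fitted bidirectionally against DMSO.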

[11] = ATG_TGFb_CIS: Attagene CIS-FACTORIAL HepG2 Assay for human Transforming Growth Factor (TGF) (AID 2282967); conditions: HepG2 Attagene CIS TGFb reporter, mRNA transcription; actives raise or lower the signal
Procedure, shortened: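 Endogenous TGFB1-linked transcription factor activity read as reporter mRNA via RT-PCR and capillary electrophoresis, 24 h after dosing transiently transfected HepG2 cells. Gain or loss of signal fitted relative to DMSO.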

[12] = molecular target: Nuclear receptor subfamily 1 group I member 3 (Homo sapiens) (UniProt Q14994); assay: ATG_CAR_TRANS: Attagene TRANS-FACTORIAL HepG2 Assay for human Constitutive Androstane Receptor (CAR) (AID 2282969; active means hit-call score of the fitted dose curve at least 0.9, where 1 is the maximum;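 further: activators raise reporter mRNA above DMSO so AC50 marks induction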); conditions: HepG2 Attagene TRANS-FACTORIAL CAR reporter
Chain of Nuclear receptor subfamily 1 group I member 3 (Homo sapiens) (Q14994 whole entry, looked up, the tested form may be a part): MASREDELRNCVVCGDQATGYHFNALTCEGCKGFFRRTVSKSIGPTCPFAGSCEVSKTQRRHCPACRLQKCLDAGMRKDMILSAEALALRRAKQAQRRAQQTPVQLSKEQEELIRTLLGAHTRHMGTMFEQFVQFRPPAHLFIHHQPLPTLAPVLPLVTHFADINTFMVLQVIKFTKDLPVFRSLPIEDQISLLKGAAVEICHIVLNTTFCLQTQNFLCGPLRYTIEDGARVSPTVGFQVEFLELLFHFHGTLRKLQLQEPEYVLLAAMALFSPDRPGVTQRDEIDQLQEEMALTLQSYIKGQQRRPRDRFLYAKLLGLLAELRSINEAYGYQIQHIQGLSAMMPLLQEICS
Procedure, shortened: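 HepG2 cells transiently transfected with GAL4-UAS reporter units; TRANS format reads activity of exogenous chimeric NR-Gal4 protein. After 24 h dosing, reporter mRNA quantified by RT-PCR, 6-FAM labelling and capillary electrophoresis; gain of signal fitted against DMSO.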

[13] = molecular target: Steroid hormone receptor ERR1 (Homo sapiens) (UniProt P11474); assay: ATG_ERRa_TRANS: Attagene TRANS-FACTORIAL HepG2 Assay for human Estrogen-Related Receptor alpha (ERRa) (AID 2282971; active means hit-call score of the fitted dose curve at least 0.9, where 1 is the maximum); conditions: HepG2 Attagene TRANS reporter, ERRa transactivation
Chain of Steroid hormone receptor ERR1 (Homo sapiens) (P11474 whole entry, looked up, the tested form may be a part): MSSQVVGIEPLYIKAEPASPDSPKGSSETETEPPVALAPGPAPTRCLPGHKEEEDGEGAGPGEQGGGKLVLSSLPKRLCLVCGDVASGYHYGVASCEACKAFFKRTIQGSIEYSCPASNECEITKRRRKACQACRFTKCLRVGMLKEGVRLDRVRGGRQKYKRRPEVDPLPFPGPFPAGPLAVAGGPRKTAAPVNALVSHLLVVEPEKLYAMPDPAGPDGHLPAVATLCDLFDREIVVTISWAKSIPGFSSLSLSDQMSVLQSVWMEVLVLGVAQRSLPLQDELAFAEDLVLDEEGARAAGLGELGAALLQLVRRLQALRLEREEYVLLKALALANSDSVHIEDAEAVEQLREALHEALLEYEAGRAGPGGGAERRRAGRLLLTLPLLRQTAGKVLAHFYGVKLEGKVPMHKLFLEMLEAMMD
Procedure, shortened: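 Reporter transcript induction was quantified by RT-PCR and capillary electrophoresis of FAM-labelled, HpaI-cut products after 24 h treatment of HepG2 cells carrying transiently transfected GAL4-UAS reporter units and an exogenous ERRa-Gal4 fusion; activity scored as increase over DMSO.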

[14] = ATG_RORE_CIS: Attagene CIS-FACTORIAL HepG2 Assay for human RAR-related Orphan Receptor Element (RORE) (AID 2282959); conditions: HepG2 Attagene cis-factorial RORE reporter, mRNA; actives raise or lower the signal
Procedure, shortened: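 HepG2 cells transiently transfected with multiple cis-element reporter transcription units, exposed to chemical for 24 h. Reporter mRNA quantified by RT-PCR, 6-FAM primer-extension labeling, HpaI digestion and capillary electrophoresis; bidirectional fit versus DMSO baseline.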

[15] = ATG_VDRE_CIS: Attagene CIS-FACTORIAL HepG2 Assay for human Vitamin D Receptor Element (VDRE) (AID 2282968); conditions: HepG2 VDRE cis-reporter transcription, actives raise or lower the signal
Procedure, shortened: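 Cell-based multiplexed reporter format in human liver HepG2 cells, 24 h post-dose. Fluorescence from capillary electrophoresis of reporter cDNA gives the signal, with DMSO as negative control and baseline.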

[16] = ATG_GAL4_TRANS: Attagene TRANS-FACTORIAL HepG2 Assay for GAL4 (Internal Marker) (AID 2282976; active means hit-call score of the fitted dose curve at least 0.9, where 1 is the maximum); conditions: HepG2 Attagene TRANS GAL4 internal marker reporter
Procedure, shortened: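 First, HepG2 cells were transfected with reporter units under GAL4-UAS control. Next, they were treated with chemical for 24 h. Finally, RNA was reverse-transcribed, PCR-amplified, FAM-labelled and resolved by capillary electrophoresis, with induction scored against DMSO.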

[17] = molecular target: Estrogen receptor (Homo sapiens) (UniProt P03372); assay: ATG_ERa_TRANS: Attagene TRANS-FACTORIAL HepG2 Assay for human Estrogen Receptor alpha (ERa) (AID 2282970; active means hit-call score of the fitted dose curve at least 0.9, where 1 is the maximum); conditions: HepG2 Attagene TRANS ERa GAL4 reporter, mRNA
Chain of Estrogen receptor (Homo sapiens) (P03372 whole entry, looked up, the tested form may be a part): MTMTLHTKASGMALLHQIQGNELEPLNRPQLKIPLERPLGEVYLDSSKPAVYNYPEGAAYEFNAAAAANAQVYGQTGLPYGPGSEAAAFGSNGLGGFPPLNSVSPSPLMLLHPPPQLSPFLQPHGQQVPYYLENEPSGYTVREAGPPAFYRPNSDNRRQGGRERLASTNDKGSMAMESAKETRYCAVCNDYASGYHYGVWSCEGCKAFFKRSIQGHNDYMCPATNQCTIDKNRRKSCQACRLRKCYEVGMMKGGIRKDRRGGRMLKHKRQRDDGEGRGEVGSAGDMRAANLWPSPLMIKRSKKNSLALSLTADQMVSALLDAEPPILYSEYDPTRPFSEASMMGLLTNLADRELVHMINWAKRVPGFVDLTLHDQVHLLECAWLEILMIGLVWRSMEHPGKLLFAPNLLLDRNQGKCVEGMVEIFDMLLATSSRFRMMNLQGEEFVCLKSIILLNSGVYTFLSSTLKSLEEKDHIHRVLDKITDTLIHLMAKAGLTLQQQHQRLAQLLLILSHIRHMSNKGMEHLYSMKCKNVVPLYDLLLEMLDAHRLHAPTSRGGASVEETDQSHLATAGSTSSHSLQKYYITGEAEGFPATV
Procedure, shortened: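 Human liver HepG2, transient transfection of multiple GAL4-UAS reporter units; TRANS format (exogenous NR-Gal4 chimera). 24 h dosing. Readout: reporter mRNA, RT-PCR, 6-FAM primer extension, HpaI digest, capillary electrophoresis. Positive direction vs DMSO.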

[18] = molecular target: X-box-binding protein 1 (Homo sapiens) (UniProt P17861); assay: ATG_Xbp1_CIS: Attagene CIS-FACTORIAL HepG2 Assay for human X-box Binding Protein 1 (XBP1) (AID 2282972); conditions: HepG2 XBP1 cis-element reporter, Attagene multiplex; actives raise or lower the signal
Chain of X-box-binding protein 1 (Homo sapiens) (P17861 whole entry, looked up, the tested form may be a part): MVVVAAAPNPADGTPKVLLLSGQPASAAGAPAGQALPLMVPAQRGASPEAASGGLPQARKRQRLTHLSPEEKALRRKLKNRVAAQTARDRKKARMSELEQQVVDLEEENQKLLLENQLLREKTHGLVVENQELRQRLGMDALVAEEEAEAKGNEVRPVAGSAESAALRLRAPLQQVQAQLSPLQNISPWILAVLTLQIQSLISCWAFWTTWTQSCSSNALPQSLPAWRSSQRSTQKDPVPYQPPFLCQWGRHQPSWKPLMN
Procedure, shortened: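 Fluorescence-labelled cDNA fragments from reporter transcripts, separated by capillary electrophoresis, give the signal. Source: HepG2 cells transfected with promoter-driven reporter units, harvested 24 h post-dose. DMSO served as reference for bidirectional curve fitting.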

[19] = molecular target: Androgen receptor (Homo sapiens) (UniProt P10275); assay: ATG_AR_TRANS: Attagene TRANS-FACTORIAL HepG2 Assay for human Androgen Receptor (AR) (AID 2282973; active means hit-call score of the fitted dose curve at least 0.9, where 1 is the maximum); conditions: HepG2 Attagene TRANS-FACTORIAL AR reporter transcription
Chain of Androgen receptor (Homo sapiens) (P10275 whole entry, looked up, the tested form may be a part): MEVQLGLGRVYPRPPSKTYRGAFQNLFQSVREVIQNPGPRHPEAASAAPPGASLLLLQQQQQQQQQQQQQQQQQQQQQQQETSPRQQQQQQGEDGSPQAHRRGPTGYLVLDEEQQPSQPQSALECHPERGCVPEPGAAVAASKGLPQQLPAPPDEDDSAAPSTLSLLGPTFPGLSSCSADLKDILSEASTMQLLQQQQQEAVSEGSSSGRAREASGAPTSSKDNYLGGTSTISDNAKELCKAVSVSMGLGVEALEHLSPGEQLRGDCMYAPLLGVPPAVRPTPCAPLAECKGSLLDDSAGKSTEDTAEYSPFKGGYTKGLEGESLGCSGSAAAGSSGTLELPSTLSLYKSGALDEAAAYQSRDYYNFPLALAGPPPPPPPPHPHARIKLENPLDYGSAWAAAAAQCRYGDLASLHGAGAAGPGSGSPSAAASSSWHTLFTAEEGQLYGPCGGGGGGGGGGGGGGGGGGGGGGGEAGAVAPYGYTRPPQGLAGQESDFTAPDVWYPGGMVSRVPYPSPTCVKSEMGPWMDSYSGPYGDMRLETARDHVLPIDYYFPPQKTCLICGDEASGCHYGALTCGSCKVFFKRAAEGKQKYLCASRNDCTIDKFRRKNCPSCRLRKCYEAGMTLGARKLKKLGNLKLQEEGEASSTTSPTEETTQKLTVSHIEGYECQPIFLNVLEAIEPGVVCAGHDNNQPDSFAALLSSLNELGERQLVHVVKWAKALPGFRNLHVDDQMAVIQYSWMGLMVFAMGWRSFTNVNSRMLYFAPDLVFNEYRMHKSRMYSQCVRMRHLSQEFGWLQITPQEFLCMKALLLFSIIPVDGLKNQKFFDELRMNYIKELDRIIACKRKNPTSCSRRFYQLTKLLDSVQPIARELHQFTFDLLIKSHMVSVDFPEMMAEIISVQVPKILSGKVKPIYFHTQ
Procedure, shortened: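 Steps: transfect HepG2 with multiple GAL4-UAS reporter transcription units (TRANS format, exogenous NR-Gal4 protein); dose 24 h; isolate RNA, reverse-transcribe, PCR-amplify, FAM-label, HpaI-digest; resolve by capillary electrophoresis. Positive direction vs DMSO.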

[20] = ATG_M_19_TRANS: Attagene TRANS-FACTORIAL HepG2 Assay for M19 Transcription Factor (Internal Marker) (AID 2282974; active means hit-call score of the fitted dose curve at least 0.9, where 1 is the maximum); conditions: HepG2 Attagene TRANS-FACTORIAL M19 internal marker reporter
Procedure, shortened: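 HepG2 cells transiently transfected with multiple GAL4-UAS reporter transcription units were exposed to chemicals for 24 h. Reporter mRNA was read by RT-PCR, 6-FAM primer extension, HpaI digestion and capillary electrophoresis; gain of signal fitted relative to DMSO.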

Measured: AC50

Nc1ccc(Oc2ccc(N)cc2)cc1
not listed: [14] | [15] | [16] | [17] | [18] | [19] | [20]
inactive: all other assays above

OCCCl
not listed: [13] | [17] | [18] | [19] | [20]
inactive: all other assays above

OCCCBr
not listed: [12] | [14] | [16] | [19] | [20]
inactive: all other assays above

Oc1ccccc1Cl
not listed: [5] | [13] | [14] | [16] | [17] | [19] | [20]
inactive: all other assays above

O=[N+]([O-])C(Br)(CO)CO
active: [1] 100 µM | [2] 158 µM | [4] 170 µM | [5] 145 µM | [9] 100 µM | [11] 23.4 µM | [15] 127 µM
not listed: [13] | [14] | [16] | [18] | [20]
inactive: all other assays above

CNC(=O)Oc1cccc2c1OC(C)(C)C2
active: [2] 17.1 µM
not listed: [5] | [13] | [14] | [16]
inactive: all other assays above

CCC12COCN1COC2
not listed: [12] | [13] | [17] | [19]
inactive: all other assays above

N#CC(Br)(Br)C(N)=O
active: [2] 100 µM | [6] 169 µM | [9] 165 µM
not listed: [12] | [13] | [16] | [17] | [18] | [19]
inactive: all other assays above

CCN(CC)CCO
not listed: [12] | [13] | [14] | [15] | [16] | [17] | [19] | [20]
inactive: all other assays above
